Growth inhibition data for 40 compounds are collected here from PubChem BioAssay (NCI).

Structures are written as SMILES. About 79,000 compounds went through this panel and 15% of them were active in at least one assay; those are over-represented in the sample as a whole. A number with no mark means an inactive call. Calls of active or inactive are those of the source. Rule as the data show it: active = growth inhibition above about 70%; inactive = the rest.

A short description of the experiment: NCI Yeast Anticancer Drug Screen. Data for the cln2 rad14 strain (AID 165).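 Also: 0% = growth equal to vehicle treated cultures.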 To be noted: S. cerevisiae cln2 rad14 strain, at 50.0 µM, hits give high values. As for the experimental part: Growth inhibition of yeast strains with defined genetic alterations is measured as a screen for potential anti-cancer activity. Selected strains with alterations in DNA damage repair or cell cycle control were exposed to compounds and growth inhibition was measured relative to vehicle treated controls. The strain used in this assay is cln2 rad14
Consider `CCn1c2c(c3ccccc31)[C@@H](c1ccc(Cl)cc1)CC1C(=O)N(c3ccccc3)C(=O)C21` (stereo not given in full), for which the growth inhibition is -8.05%.
The value for `COC(=O)C1=C2C3(O)CC4CC5C3CCC(C)N5C24C2CCC(O)C(OC)C2C1OC(=O)c1ccccc1` (stereo not given) was -1.85%; that for `Nc1ncnc2c1ccn2Cc1c(F)cccc1Cl` was -1.2%.
Take `NC(=O)CN(CC(N)=O)C(N)=O`: the growth inhibition is 5.15%.
With `CCC(=O)OCC[N+](C)(C)C` the figure was -4.25%.
With `CNc1ccccc1C(=O)N/N=C/C1CCCCC1` the figure was -6.85%.
Take `Nc1ccc(S(=O)(=O)Nc2nc(CN3CCCCC3)cs2)cc1`: the growth inhibition is -38.5%.
Consider `CCCOC(=O)c1ccccc1Cl`, for which the growth inhibition was 13.4%.
With `BrC1=C(c2ccccc2)C2CCCCC2C1(Br)c1ccccc1` (stereo not given) the figure was 96.9% (active); with `CN(C)CCCOCCn1c2c(c3ccccc31)CCCC2`, -2.95%.
Turning to `Nc1c(-c2nc3ccccc3[nH]2)sc(=S)n1-c1ccc(Cl)cc1`, the growth inhibition is 8.9%.
The value for `CC(C)C1C(=O)CCCC1=O` was -12.9%.
With `OCC1(CO)CCC=CO1` the figure was 10.7%.
With `O=C(O)c1c[nH]c2c(Cl)cccc2c1=O` the figure was 10.8%; with `Nc1cccc(CNC(=O)COc2ccc(Cl)c(Cl)c2)c1`, 77.2% (active).
As for `Clc1ccccc1-c1nnc(-c2cccc(-c3nnc(-c4ccccc4Cl)o3)n2)o1`, the growth inhibition is -9.1%.
The value for `CCCCCC(=O)c1ccccc1` was -23.9%; that for `Cc1ccc(NC(=O)Oc2cccc(C(F)(F)F)c2)cc1` was -12.7%; that for `Cc1c(C(C)c2[nH]c3ccccc3c2C)[nH]c2ccccc12` was 4.45%.
The value for `N#CC1(C#N)CC1c1ccccc1` (stereo not given) was -6.1%.
With `O=Cc1cc(O)ccc1[N+](=O)[O-]` the figure was 13.3%.
With `Cc1cc2c(cc1C)-c1c(N)nc(N)nc1CC2`, the growth inhibition was -29.2%.
The value for `CCOC(=O)Oc1ccc2[nH]c3c(C)cc(N)c(C)c3c2c1` was -7.8%; that for `O=C1N=C2SCCCN2C1(c1ccccc1)c1ccccc1` was -7%.
The value for `CNc1cc2oc(=O)cc(C)c2cc1C` was 3.6%.
In the case of `O=C(NCCCl)NC(Cc1ccccc1)Cc1ccccc1`, the growth inhibition is 53.7%.
With `COc1ccc(O)c(/C=N/NC(N)=S)c1` the figure was -115%.
The value for `CCC(CC)COC(=O)c1ccccc1C` was -27.1%.
The value for `Cc1nnc(-c2cn(C3OC(CO)C(O)C3O)c3ncnc(N)c23)nc1C` (stereo not given) was 0%; that for `COC(=O)C1CN=CN1CCc1ccccc1` (stereo not given) was 12.4%; that for `CCN(CC)CCCNc1cc(O)cc2cccnc12` was 2.6%.
With `O=C1c2cccc(O)c2C(=O)c2c(OC3OC(CO)C(OC4OC(CO)C(O)C(O)C4O)C(O)C3O)cccc21` (stereo not given), the growth inhibition was -5.55%.
With `O=P(c1ccccc1)(c1ccccc1)c1ccccc1OCc1cccc(COc2ccccc2P(=O)(c2ccccc2)c2ccccc2)n1`, the growth inhibition was -21.9%.
The value for `CCCN(CCC)NC(=O)c1ccc(N=NN(C)C)cc1` was -5.3%; that for `CCC(=O)[CH-]C(=O)CC.CCC(=O)[CH-]C(=O)CC.[Cu+2]` was -39.4%; that for `COC(=O)c1cn[nH]c1CC(N)=O` was -17.1%.
As to `CC(NNC(=S)N1CC2CCC(CC2)C1)c1cccc[n+]1[O-]` (stereo not given), the growth inhibition is 84.7% (active).
With `CCOC(CCc1c(C)nc[nH]c1=O)OCC` the figure was -35.4%.
For the compound `CC(C(=O)O)C(Nc1ncnc2c1ncn2C1OC(CO)C(O)C1O)C(=O)O` (stereo not given), the growth inhibition was -2.1%.
With `CCC[CH2][Sn]([CH2]CCC)([O]C(=O)c1ccc(OC)c(OC)c1OC)[O][Sn]([CH2]CCC)([CH2]CCC)[O]C(=O)c1ccc(OC)c(OC)c1OC` the figure was 85.2% (active).
